The record followed here is ChEMBL document CHEMBL1157539, “Thousands of chemical starting points for antimalarial lead identification” (Nature, 2010).

What all share (type): functional
Assay [1] deals with Plasmodium falciparum. In words: GSK_TCMDC: Inhibition of Plasmodium falciparum 3D7 in whole red blood cells, using parasite LDH activity as an index of growth. Test compounds present at 2uM.
Assay [2] deals with Plasmodium falciparum. Nature of the assay: GSK_TCMDC: Inhibition of Plasmodium falciparum Dd2 in whole red blood cells, using parasite LDH activity as an index of growth. Test compounds present at 2uM.
In the next assay the test system is HepG2. In words: GSK_TCMDC: Percent inhibition of human HepG2 cell line. Test compounds present at 10uM.

Molecules are shown by their SMILES.

As usually defined, the Inhibition is the change of the read-out against control, counted positive when it falls. With `Cc1nc(-c2cccc3c(NC(=O)Nc4ccc5nccc(N6CCN(C)CC6)c5c4)cccc23)no1.Cl`, the Inhibition worked out at 100% in the assay on Plasmodium falciparum [1], 84% with Plasmodium falciparum [2] and 0% in the assay on HepG2.

Turning to `N#Cc1c(N)nc(SCC(=O)Nc2cc(C(F)(F)F)ccc2Cl)c(C#N)c1-c1cccs1`, the values for the Inhibition in the assay on Plasmodium falciparum [1], in the assay with Plasmodium falciparum [2] and with HepG2 were 90%, 96% and 23%, respectively.

Turning to `O=C(NCc1ccccc1)Nc1ccc(-c2cccc(-c3nc4cc(C(F)(F)F)ccc4[nH]3)c2)cc1`, the results for the Inhibition in the assay on Plasmodium falciparum [1], with Plasmodium falciparum [2] and with HepG2 were 97%, 23% and 56%, respectively.

Take `Cn1nccc1C(=O)NCCNCc1cccc(-c2ccc(-c3nc4ccccc4[nH]3)s2)c1.O=C(O)C(F)(F)F`: the Inhibition in the assay on Plasmodium falciparum [1] is 100%; with Plasmodium falciparum [2] it was 94%; in the assay with HepG2 it was 22%.

Regarding `Cc1c[nH]c2ccc(/C=C/C(=O)NC3CCC(CCN4CCc5ccc(C#N)cc5CC4)CC3)cc12.Cl` (stereo unspecified), the Inhibition in the assay on Plasmodium falciparum [1] is reported as 100%; with Plasmodium falciparum [2] it was 91%; with HepG2 it was 9%.

As for `COc1ccc(Cl)cc1N1CCN(CCCNC(=O)c2ccc(-c3nc4cc(Cl)c(F)cc4[nH]3)s2)CC1`, the Inhibition in the assay with Plasmodium falciparum [1] was determined as 100%; in the assay on Plasmodium falciparum [2], 98%; in the assay with HepG2, 12%.

Turning to `C[C@H](NC(=O)c1c(CN2CCC(N3CCCCC3)CC2)c(-c2ccccc2)nc2cc(O)ccc12)C1CCCCC1`, the Inhibition was 99% in the assay with Plasmodium falciparum [1], 72% with Plasmodium falciparum [2] and 77% in the assay with HepG2.

For the compound `O=C(C=Cc1cn(-c2ccccc2)nc1-c1ccccc1)N1CCN(c2ccncc2)CC1`, the Inhibition is on record as 90% with Plasmodium falciparum [1], 20% in the assay with Plasmodium falciparum [2] and 11% in the assay with HepG2.

Regarding `Cc1cc(N2CCOCC2)nc(Nc2ccc(NC(=O)Nc3ccc(F)cc3)cc2)n1`, the Inhibition in the assay on Plasmodium falciparum [1] stood at 100%; in the assay with Plasmodium falciparum [2] it was 34%; in the assay with HepG2, 35%.

For the compound `CCc1nc2c(N)nc(N)nc2nc1-c1ccc(OC)cc1`, the Inhibition in the assay on Plasmodium falciparum [1] worked out at 86%; in the assay with Plasmodium falciparum [2], 0%; in the assay on HepG2 it was 44%.

Regarding `CCOC(=O)c1ccc(OCc2ccc(-c3ccccc3)cc2)cc1`, the Inhibition in the assay on Plasmodium falciparum [1] worked out at 96%; in the assay with Plasmodium falciparum [2] it was 0%; in the assay with HepG2, 18%.

As for `COc1ccc(C=NN=c2cc(C)[nH]c3c(C)cccc23)c2ccccc12`, the Inhibition with Plasmodium falciparum [1] came to 100%; in the assay on Plasmodium falciparum [2], 98%; in the assay with HepG2, 3%.

On to `CCc1cccc(C)c1-n1nc(-c2cc(C(C)(C)C)oc2C)cc1N`, for which the figures for the Inhibition in the assay with Plasmodium falciparum [1], in the assay with Plasmodium falciparum [2] and in the assay with HepG2 were 95%, 95% and 4%, respectively.

For `Fc1ccc2[nH]c(-c3ccc(-c4ccc(CN5CCC(CCN6CCCCC6)CC5)cc4)cc3)nc2c1.O=C(O)C(F)(F)F`, the Inhibition in the assay with Plasmodium falciparum [1] worked out at 100%; in the assay on Plasmodium falciparum [2] it was 100%; with HepG2, 98%.

Regarding `CCn1cc(-c2cc(C(=O)Nc3ccc(OC)cc3C)c3ccccc3n2)c(C)n1`, the Inhibition with Plasmodium falciparum [1] came to 97%; in the assay with Plasmodium falciparum [2], 100%; in the assay on HepG2, 0%.

On to `CC1CN(c2nc(NCCc3ccc(O)cc3)nc(NCc3ccccc3-c3ccc(C(F)(F)F)cc3)n2)CC(C)N1` (stereo unspecified), for which the Inhibition is reported as 100% in the assay on Plasmodium falciparum [1], 68% in the assay on Plasmodium falciparum [2] and 24% with HepG2.

As for `Cc1cc(=O)[nH]c(-n2nc(C)cc2NC(=O)CC(c2ccccc2)c2ccccc2)n1`, the Inhibition in the assay on Plasmodium falciparum [1] was 90%; in the assay on Plasmodium falciparum [2] it was 62%; in the assay on HepG2, 42%.
